Screening data: PubChem, Broad Institute
STK33 kin inh: blocks human STK33 kinase activity | ADP-Glo luminescence, MBP substrate | inhibition, % at 12.5 µM | hit rate 0.44% among 27,000; in the data active means inhibition above about 20%
mut p53 react: restores mutant p53 pathway signaling in SW480 cells. SW480 PUMA-promoter luciferase, p53 mutant reactivation. activation, % at 9.98 µM. hit rate 1.5% among 28,000; in the data active means activation above about 52%
ID4 binder: binders of human ID4 protein. P47928. calls only. small molecule microarray, Flag-ID4 binding, fluorescence F/B. AID 624137. hit rate 1.2% among 31,000; call rule not given here;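 further: a binder raises fluorescence above local background on the spot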
Target sequence (P47928 whole entry, looked up): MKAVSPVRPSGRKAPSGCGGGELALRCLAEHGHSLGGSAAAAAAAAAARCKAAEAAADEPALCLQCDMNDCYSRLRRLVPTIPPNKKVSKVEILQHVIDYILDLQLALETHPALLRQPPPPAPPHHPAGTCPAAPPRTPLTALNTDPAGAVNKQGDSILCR
Large screens that a line does not name were inactive. An excerpt weighted towards active compounds, which were near 2.1% of everything screened.

CNC[C@H]1Oc2ccc(NC(=O)Cc3cn(C)c4ccccc34)cc2CC(=O)N([C@@H](C)CO)C[C@H]1C	ID4 binder active (no result: STK33 kin inh)
COc1ccc(C(=O)CC2(O)C(=O)N(Cc3ccccc3Cl)c3ccc(Cl)cc32)cc1OC (stereo not given)	none
Cc1cc2nc(Sc3c([N+](=O)[O-])nc(C)n3Cc3ccccc3)[nH]c2cc1C	mut p53 react 76.5
C[C@H]1CN([C@@H](C)CO)C(=O)Cc2cc(NC(=O)Nc3cccc4ccccc34)ccc2O[C@H]1CN(C)C	none (no result: mut p53 react, ID4 binder)
COc1ccc(-c2nc3ccccc3s2)cc1NC(=O)COc1ccccc1[N+](=O)[O-]	none
OCc1nc2ccccc2n1CCCOc1ccc(Br)cc1	mut p53 react 55.9
CNC[C@@H]1Oc2ccc(NS(=O)(=O)c3ccccc3)cc2CC(=O)N([C@@H](C)CO)C[C@@H]1C	none
CC1(C)CC(=O)c2c(O)cc(OCC(=O)c3ccc(Cl)c(Cl)c3)cc2O1	none
N#Cc1c(NC(=O)Cn2c(=O)oc3ccccc32)sc2c1CCC2	none
Cn1c(SCC(=O)Nc2ccc(F)c(Cl)c2)nnc1-c1ccccc1Cl	none
CC(=O)Nc1nccc(-c2cc(-c3cccc(C(F)(F)F)c3)no2)n1	mut p53 react 79 (no result: STK33 kin inh)
O=C(COc1ccccc1)Nc1cccc(-c2nc3c(ccc4ccccc43)o2)c1	none
Cc1cc(C)nc(SCC(=O)Nc2cccc(C(=O)O)c2)n1	ID4 binder active
Cc1nn2c(CN(C(=O)c3cccs3)c3ccccc3)nnc2c2ccccc12	none
CCOc1ccc(NC(=O)CSc2ncccn2)cc1	mut p53 react 54
CC(C)(C)c1cc(C(F)(F)F)c(C#N)c(SCC(=O)Nc2sc3c(c2C#N)CCCC3)n1	none
CNC[C@@H]1Oc2ccc(NC(=O)Cc3ccccc3)cc2CC(=O)N([C@H](C)CO)C[C@@H]1C	none
O=c1cc(-c2ccc(O)cc2)oc2cc(O)cc(O)c12	STK33 kin inh 54.3 (no result: mut p53 react, ID4 binder)
COc1cc2c(cc1NC(=O)CSc1nnc(N)s1)oc1ccccc12	mut p53 react 117
O=C(COc1ccccc1)Nc1ccc2oc(-c3ccccc3)nc2c1	mut p53 react 68.5
Cc1ccnc(SCC(=O)Nc2cccc(Cl)c2)n1	none
O=C1c2cccc(O)c2C(=O)c2c(O)cccc21	STK33 kin inh 27
O=c1cc(-c2ccccc2)oc2cc(O)cc(O)c12	STK33 kin inh 33.1 (no result: mut p53 react, ID4 binder)
Cc1cc(C(F)(F)F)nc(SCC(=O)Nc2ccc(I)cc2)c1C#N	none
CNC[C@H]1Oc2ccc(NS(=O)(=O)c3cccs3)cc2CC(=O)N([C@H](C)CO)C[C@@H]1C	ID4 binder active (no result: STK33 kin inh)
COc1cccc(C(=O)COc2ccc(NC(=O)c3ccccc3Cl)cc2)c1	none
CNC[C@H]1Oc2ccc(NC(=O)c3ccncc3)cc2CC(=O)N([C@H](C)CO)C[C@@H]1C	none (no result: STK33 kin inh)
COc1ccc2cc(C(=O)NCc3ccco3)c(=O)oc2c1	mut p53 react 74
O=S(=O)(NC1CCN(Cc2ccc(OCCO)cc2)CC1)c1cccc2cccnc12	none (no result: STK33 kin inh, mut p53 react)
COc1ccc(OC(C)C(=O)Nc2cc(C)ccc2OC)cc1 (stereo not given)	none
CNC[C@H]1Oc2cc(Br)ccc2S(=O)(=O)N([C@H](C)CO)C[C@H]1C	ID4 binder active (no result: STK33 kin inh, mut p53 react)
CCOC(=O)c1c(NC(=S)NC(=O)c2ccc3c(c2)OCCO3)sc(C(=O)OC)c1C	none
Cc1ccc(S(=O)(=O)NCCC(=O)Oc2ccc3c(=O)c(-c4ccc(F)cc4)coc3c2)cc1	mut p53 react 105
O=C(COc1ccc(Cl)cc1Br)Nc1cccnc1	mut p53 react inconclusive
CSc1ccccc1NC(=O)CN(c1ccc(C)c(Cl)c1)S(C)(=O)=O	none
Cc1cc(C)c(NC(=O)CSc2nc(O)cc(=O)[nH]2)c(C)c1	none
Cc1ccc(C(=O)Nc2ccccc2C(=O)NCc2ccco2)cc1[N+](=O)[O-]	none
COC(=O)c1c2oc(c1C(=O)OC)C(=O)N(C)Cc1cn(nn1)C[C@H](Cc1ccccc1)NC(=O)N[C@H](CO)CC2	ID4 binder active (no result: STK33 kin inh, mut p53 react)
COc1cccc2cc(C(=O)C3C(=O)C(=O)N(CCN4CCOCC4)C3c3cccc(Cl)c3)oc12 (stereo not given)	none
COC(=O)c1ccccc1NC(=O)CNC(=O)c1ccccc1F	none
CC(C)c1ccc(OCC(=O)Nc2ccccc2C#N)c(Br)c1	mut p53 react 130
CC1=CCC(C(=O)O)C(C(=O)Nc2ccc(OC(F)(F)F)cc2)C1 (stereo not given)	none
COc1ccc(Cl)cc1NC(=O)COc1ccccc1[N+](=O)[O-]	none
COc1ccc2c(c1)OC/C(=C\c1ccc(OC)c(O)c1)C2=O	none (no result: mut p53 react, ID4 binder)
C[C@@H]1CN([C@@H](C)CO)C(=O)c2cccc(NC(=O)c3nc4ccccc4s3)c2O[C@H]1CN(C)C(=O)Nc1cccc2ccccc12	none (no result: STK33 kin inh)
COc1cccc(NC(=O)CC2C(=O)NC3CCCCC3N2C(=O)c2ccccc2)c1 (stereo not given)	ID4 binder active
CC(C)(O)C#Cc1ccccc1C(=O)NC(CC(=O)O)c1ccccc1 (stereo not given)	none
N#Cc1ccccc1CSc1ncn[nH]1	none
Cc1sc(NC(=S)NC(=O)Cc2cccc3ccccc23)c(C(N)=O)c1C	none
CC(CNC(=O)c1ccco1)NC(=O)c1ccco1 (stereo not given)	ID4 binder active
Cc1ccccc1S(=O)(=O)N1CCN(Cc2cccc(OCCO)c2)CC1	none (no result: mut p53 react, ID4 binder)
CNC[C@@H]1Oc2cc(Br)ccc2S(=O)(=O)N([C@H](C)CO)C[C@H]1C	none (no result: STK33 kin inh, mut p53 react)
O=C(NCc1ccc(F)cc1)[C@H]1C[C@H]2C(=O)NCC(=O)N2[C@H]1c1cccc(OCCO)c1	none (no result: mut p53 react)
N#Cc1c(NC(=O)Cn2c(=O)oc3ccccc32)oc(-c2ccccc2)c1-c1ccccc1	ID4 binder active
O=C(Nc1ccccc1)N[C@H](Cc1ccccc1)Cn1cc(CN2C(=O)COC[C@H]2c2ccccc2)nn1	ID4 binder active (no result: STK33 kin inh, mut p53 react)
COC(=O)c1cc(OC)c(OC)cc1NC(=S)N1CCC(C(N)=O)(N2CCCCC2)CC1	ID4 binder active
O=C(NC1CCN(C(=O)C2CCC2)CC1)C1CCCCC1	none (no result: mut p53 react, ID4 binder)
C=C(C(=O)O[C@H]1C/C=C(/C)C[C@H](O)[C@H]2[C@H](C)C(=O)O[C@@H]2/C=C\1C)[C@@H]1CCC(=C)[C@@H]2C[C@H](O[C@@H]3O[C@H](COC(=O)CC(=O)O)[C@@H](O)[C@H](O)[C@H]3O)C(=C)[C@@H]2C1	none (no result: mut p53 react, ID4 binder)
CCOC(=O)c1c(NC(=O)c2nc3nc(C)cc(C(F)F)n3n2)sc2c1CCCC2	none
CC(NC(=O)/C=C/C(=O)O)C(=O)NC(C(=O)NC(Cc1c[nH]c2ccccc12)C(=O)O)C(C)c1c[nH]c2ccccc12 (stereo not given)	STK33 kin inh 150 (no result: mut p53 react)
